{"source": "PubChem BioAssay (NCI)", "note": "The panel holds about 83,000 compounds, 20% with a hit somewhere; the sample as a whole holds those more often.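 Cell lines were cultured in 96-well plates, exposed to a single compound concentration, and assessed for percent growth 48 hours later.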 Unmarked numbers belong to inactive results. Calls of active or inactive are those of the source. Rule for the calls: active = growth percent below 10; inactive = the rest."}
{"system": "OVCAR-3 ovarian", "test": "NCI-60 one-dose screen, 48 h (100 = growth as untreated, 0 = no growth, -100 = all killed)", "details": "10 µM unless noted"}
{"smiles": "CO/C=C/C(=O)c1cc2cnc3c(=N)cc(NC(=O)C(C)C)c([nH]1)c23", "growth": "-45.1% (active)"}
{"smiles": "Cc1cc2c(-c3nc4ccccn4c3Nc3cccc4ccccc34)c(O)c(O)cc2c(O)c1-c1c(C)cc2c(-c3nc4ccccn4c3Nc3cccc4ccccc34)c(O)c(O)cc2c1O", "growth": "68.3%"}
{"smiles": "Cc1cc(N2CCOCC2)nc(N(CCNc2ccnc3cc(Cl)ccc23)Cc2cccs2)n1", "growth": "-73.9% (active)"}
{"smiles": "CCCCCCCC(=O)SCC/C=C/[C@@H]1CC(=O)NCc2cc(ccn2)C2=N[C@@](C)(CS2)C(=O)N[C@@H](C(C)C)C(=O)O1", "growth": "-22.9% (active)"}
{"smiles": "Cc1sc2c(c1C)c(=O)nc1c(-c3nc4ccccc4s3)n[nH]n12", "growth": "98.2%"}
{"smiles": "CC(C)(C)CC(C)(C)Nc1c(-c2c(O)c3ccccc3oc2=O)nc2c(Cl)cc(C(F)(F)F)cn12", "growth": "112%"}
{"smiles": "CCOc1cccc(/C=N/NC(=O)c2ccccc2Nc2ccnc(C(F)(F)F)c2)c1O", "growth": "31.5%"}
{"smiles": "Cc1cc2c(-c3nc4ccccn4c3NC3CCCCC3)c(O)c(O)cc2c(O)c1-c1c(C)cc2c(-c3nc4ccccn4c3NC3CCCCC3)c(O)c(O)cc2c1O", "growth": "32.4%"}
{"smiles": "C=CCC(=O)N[C@H](/C=C/C(=O)O)Cc1ccc(-c2cc(Cl)cc(Cl)c2)cc1", "growth": "108%"}
{"smiles": "CN1CCN(c2nc(NCCNc3ccnc4cc(Cl)ccc34)c3ccccc3n2)CC1", "growth": "17.4%"}
{"smiles": "C[C@@H](C[C@H](CCO)c1cc(C(F)(F)F)cc(C(F)(F)F)c1)c1ccc2ccccc2c1", "growth": "81%"}
{"smiles": "C=C1C(=O)O[C@H]2[C@H]1CC/C(Cn1cc(-c3cc(C)c(C)cc3C)nn1)=C\\CC[C@@]1(C)O[C@@H]21", "growth": "-95.2% (active)"}
{"smiles": "COc1ccc2c(CCCc3ccc(Cl)cc3Cl)c3[n+](cc2c1OC)CCc1cc2c(cc1-3)OCO2", "growth": "-48.4% (active)"}
{"smiles": "CCN1CCN(c2cc(C)nc(N(CCCNc3ccnc4cc(Cl)ccc34)Cc3ccc4c(c3)OCO4)n2)CC1", "growth": "-26.9% (active)"}
{"smiles": "O=C1CC(c2ccc(Cl)cc2)c2ncn(-c3cccc(Cl)c3)c2N1", "note": "(configuration not stated)", "growth": "13.3%"}
{"smiles": "Cc1ccccc1Nc1nc2nonc2nc1Nc1cccc(C)c1C", "growth": "35.8%"}
{"smiles": "Fc1ccc(NCc2cn(-c3ccccc3)nc2-c2ccc(OCc3ccccc3)cc2)cc1Cl", "growth": "97.3%"}
{"smiles": "CCCCCCCC(=O)SCC/C=C/[C@@H]1CC(=O)NCc2cccc(n2)C2=N[C@@](C)(CS2)C(=O)N[C@@H](C(C)C)C(=O)O1", "growth": "-26.5% (active)"}
{"smiles": "COC(=O)C1CCc2sc3ncnc(Nc4cn[nH]c4C(=O)Nc4ccc(CN5CCN(C)CC5)cc4)c3c21", "note": "(configuration not stated)", "growth": "11.4%"}
{"smiles": "C=CC(=O)N(C)[C@H]1C[C@H]2OC(C)(C1OC)n1c3ccccc3c3c4c(c5c6ccccc6n2c5c31)C(=O)NC4", "note": "(some centres not stated)", "growth": "-11.1% (active)"}
{"smiles": "Cc1cc(N(CCNc2ccnc3cc(Cl)ccc23)Cc2ccc3c(c2)OCO3)nc(N2CCN(C)CC2)n1", "growth": "26.5%"}
{"smiles": "CN1CCN(CCCOc2cccc3nc(Nc4ccc(Cl)c(C(F)(F)F)c4)ccc23)CC1", "growth": "-4.07% (active)"}
{"smiles": "Nc1c2c(c(O)c3c1=C(CO)C=N3)=NCCS2", "growth": "-62.3% (active)"}
{"smiles": "Cc1cc(O)c2c(c1)C1OC(=O)CCCCCN1C1=C2C(=O)c2cccc(OC3CC(O)C(O)C(C)O3)c2C1=O", "note": "(configuration not stated)", "growth": "7.5% (active)"}
{"smiles": "CC1(C=O)NC(=O)NC1=O", "note": "(configuration not stated)", "growth": "115%"}
{"smiles": "COc1ccc(Nc2ncccc2NC(=O)c2cn(Cc3cccc(Oc4ccccc4)c3)nn2)cc1", "growth": "92%"}
{"smiles": "OCCNC(=S)Nc1ccc(-c2nc(N3C[C@H]4CC[C@@H](C3)O4)c3cccn3n2)cc1", "growth": "-4.31% (active)"}
{"smiles": "O=C(c1ccccc1)C(c1ccccc1)N1CCOCC1", "note": "(configuration not stated)", "growth": "101%"}
{"smiles": "NN1C(=O)CSC1=S", "growth": "110%"}
{"smiles": "CC12O[C@H](C[C@@H](OC(=O)CCC(=O)O)[C@H]1O)n1c3ccccc3c3c4c(c5c6ccccc6n2c5c31)C(=O)NC4=O", "growth": "27.9%"}
{"smiles": "C=C1[C@@H](O)C[C@H]2C(C)(C)C[C@H](Cl)C[C@]2(C)[C@H]1C[C@H](O)[C@H]1CC(=O)NC1=O", "growth": "-27.4% (active)"}
{"smiles": "COC(=O)[C@H](Cc1ccccc1)NC(=O)[C@@H](OC)[C@@H]1Cc2cc3cc(OC4CC(OC5CC(O)C(O)C(C)O5)C(O)C(C)O4)c(C)c(O)c3c(O)c2C(=O)[C@H]1OC1CC(OC2CC(OC3CC(C)(O)C(O)C(C)O3)C(O)C(C)O2)C(O)C(C)O1", "note": "(some centres not stated)", "growth": "5.7% (active)"}
